An excerpt weighted towards active compounds, which were near 8.3% of everything screened.
MCF10A rereplic – A quantitative high throughput screen for small molecules that induce DNA re-replication in MCF 10a normal breast cells; MCF 10A DNA re-replication, Hoechst nuclear intensity, 48 h; Potency, µM (top dose mostly 46.1 µM), most hits filed as activators; hit rate 2.9% among 350,000; AID 624296, 2012; also: nearly all actives have a fitted effect of over 50% in size
Gal4-VP16 FLuc – VP16 counterscreen qHTS for inhibitors of ROR gamma transcriptional activity | Potency, µM (highest dose often 53.6 µM), actives largely listed as inhibitors | AID 2546, 2010 | hit rate 3.5% among 310,000 | Drosophila S2 Gal4-VP16 UAS-luciferase, luminescence, 20 h;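 also: Gal4-VP16 expression switched on by copper sulfate through the metallothionein promoter; nearly all actives have a fitted effect of over 50% in size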
BCR signal inh – qHTS Assay to Find Inhibitors of Chronic Active B-Cell Receptor Signaling; ABC-DLBCL IkBa-CBG/CBR reporter, luminescence ratio, 4 h; hit rate 0.05% among 340,000; Potency, µM (titrated, usually from 46.1 µM), most hits filed as inhibitors; AID 493014, 2011; active = well fitted inhibition curve with a large enough effect in the signal ratio, with a control signal flat, not every such curve was filed as active; inconclusive = small, poorly fitted or top-dose-only effect, or effect the other way, or a change in a side signal; the % refers to the signal ratio
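Cell line TMD8 (human ABC DLBCL), stably expressing tet-inducible CBG68-IkBa fusion and CBR; IMDM/0.5% FBS; cpd up to 46 uM; dox induction, 4 h, 37C/5% CO2; dual luminescence; green/red ratio; MG132 control.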
Giardia killer – Small Molecules that selectively kill Giardia lamblia: qHTS; AID 540267, 2011; Giardia lamblia trophozoite viability; hit rate 0.15% among 340,000; activity change, % at 7.66 µM, hits read low; in the data active = activity change below about -80%; inconclusive = between about -30% and that limit;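 also: parasites exposed to compound for two days anaerobically before the ATP read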
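Giardia trophozoites, 100 cells per well, were exposed to compounds for 48 hrs at 37 deg C under anaerobic conditions; viability was then read as ATP content by bioluminescence after 15-30 min at room temperature.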
SW480 rereplic – A quantitative high throughput screen for small molecules that induce DNA re-replication in SW480 colon adenocarcinoma cells. hit rate 1.8% among 340,000. AID 624297, 2012. SW480 DNA re-replication, Hoechst DNA content imaging, 48 h. Potency, µM (highest dose often 46.1 µM), most hits filed as activators; also: nearly all actives have a fitted effect of over 55% in size
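Treated cells incubate 48 hr (37 C, 5% CO2), are stained 40 min with Hoechst, and nuclear fluorescence is enumerated; a rise in nuclei with high DNA signal marks re-replication.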
RORgamma inh – qHTS for inhibitors of ROR gamma transcriptional activity | Drosophila S2 Gal4-RORgamma UAS-luciferase reporter, 20 h | Potency, µM (highest dose often 53.6 µM), usual class: inhibitors | hit rate 5.4% among 310,000 | AID 2551, 2010; also: nearly all actives have a fitted effect of over 60% in size
Target sequence (P51450 whole entry, looked up, the tested form may be a part): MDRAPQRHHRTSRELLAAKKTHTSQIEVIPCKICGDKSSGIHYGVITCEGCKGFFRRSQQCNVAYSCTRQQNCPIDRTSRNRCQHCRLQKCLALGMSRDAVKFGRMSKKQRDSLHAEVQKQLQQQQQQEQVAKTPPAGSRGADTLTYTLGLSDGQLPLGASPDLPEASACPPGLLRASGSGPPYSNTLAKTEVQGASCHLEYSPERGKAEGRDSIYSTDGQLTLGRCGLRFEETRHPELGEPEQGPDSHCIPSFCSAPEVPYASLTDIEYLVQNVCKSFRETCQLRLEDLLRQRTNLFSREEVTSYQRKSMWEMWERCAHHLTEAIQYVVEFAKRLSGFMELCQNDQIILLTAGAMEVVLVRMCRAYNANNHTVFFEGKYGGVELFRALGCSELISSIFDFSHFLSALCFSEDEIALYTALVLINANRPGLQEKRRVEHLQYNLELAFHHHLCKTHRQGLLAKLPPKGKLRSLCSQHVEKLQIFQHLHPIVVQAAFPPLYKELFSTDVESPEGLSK
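Luciferase reporter read in Schneider cells carrying Gal4-RORγ (mouse) and UAS-Photinus luciferase; cells given compound 1 h before 700 uM copper sulfate induction, then incubated 20 h at ambient temperature.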
Hits are given with their value; 0 = inactive; ? = inconclusive; - = not tested or not shown. Unless noted, calls follow the shape of the dose curve; as a rule, active = well fitted curve in the direction sought with a large enough effect; inconclusive = small, poorly fitted or top-dose-only effect, or another doubt; inactive = no such curve, though single readings can be large; an effect the other way counts as inactive or inconclusive.

SMILES	MCF10A rereplic	Gal4-VP16 FLuc	BCR signal inh	Giardia killer	SW480 rereplic	RORgamma inh
Cc1ccc(S(=O)(=O)NCC(=O)Nc2ccc(C(F)(F)F)cc2)cc1	0	0	0	0	0	0
CCOC(=O)CCCCC(=O)c1[nH]c(=O)[nH]c1CSc1nc(C)cc(C)n1	0	0	?	0	0	0
O=C(CSc1nc2ccccc2c(=O)[nH]1)Nc1ccc(N2CCOCC2)cc1	0	?	0	0	0	0
CCOC(=O)C(=O)Nc1cc([N+](=O)[O-])ccc1C	0	0	0	0	-	0
O=C1CC[C@@]23/C=C/C(=O)NCCCCNCCCNC(=O)/C=C/c4ccc(c2c4)OC3C1 (some centres undefined)	-	0	-	-	-	0
CC(=O)Nc1ccc(OCC(O)Cn2c(CO)nc3ccccc32)cc1 (centres undefined)	0	0	0	0	0	0
Cc1oc(=O)c(NC(=O)c2ccc(Cl)cc2)cc1C(=O)c1ccccc1	8.2µM	0	?	0	?	0
O=C(C=Cc1ccc(Cl)s1)c1ccc(Cl)s1	?	-	-	0	?	-
O=C(NC(=S)Nc1cc(Cl)ccc1O)c1cccc(Br)c1	0	3.55µM	?	?	0	1.26µM
Cc1cccc(C)c1Nc1c(-c2ccccn2)nc2ccccn12	?	0	?	0	?	11µM
Cc1ccc(NC(=O)CCS(=O)(=O)c2ccc3c(c2)NC(=O)C(C)S3)cc1Cl (centres undefined)	0	0	0	0	?	0
COc1ccc(C2CC(c3ccccc3)=NN2c2ccc(N)cc2)cc1 (centres undefined)	16µM	0	?	0	23µM	0
Cc1ccnc(NC(=O)CCNC(=O)c2ccc(Cl)cc2)c1	0	0	0	0	?	0
Cc1ccc(C)c(C(=O)COC(=O)c2cc([N+](=O)[O-])ccc2N2CCOCC2)c1	0	-	0	0	0	-
CCCNC(=S)Nc1ccc(Cl)cc1C	?	?	0	0	0	7.08µM
N#CC1=C2N=C(N)c3ccccc3N2C2=C(C(=O)CCC2)C1c1ccc(F)cc1 (centres undefined)	0	0	0	0	0	0
CCn1c2ccccc2c2cc(/C=N/n3cnnc3)ccc21	0	?	?	0	0	0
O=[N+]([O-])c1ccc(-c2cn3nc(-c4ccccc4)c(-c4ccccc4)nc3n2)cc1	3.7µM	0	0	0	?	0
COCCNC(=O)c1c(N)n(CCC2=CCCCC2)c2nc3ccccc3nc12	15µM	0	?	0	21µM	0
O=C(NC12CC3CC(CC(C3)C1)C2)N1CCN(C2CCCCC2)CC1	2.06µM	0	0	0	0	0
Cc1ccc(-c2nc(=S)c3c(n2Cc2ccco2)CCCC3)cc1	?	0	0	0	0	0
CN1CC=C2C(C#N)=C(N)C(C#N)(C#N)[C@H](c3ccoc3)[C@H]2C1	0	0	0	0	0	0
Cn1cccc1/C=N/n1c(-c2ccc(Cl)cc2)n[nH]c1=S	?	?	0	0	0	2.5µM
NC(=O)COc1ccccc1	0	0	0	0	0	0
CCN1CCC2(CC1)N=C(c1ccc(F)cc1)C(=S)N2C(=O)c1ccc(C(C)(C)C)cc1	0	?	0	0	0	4µM
Cn1cc(Br)c(C(=O)NN2C(=O)C3C(C2=O)C2C=CC3C23CC3)n1 (centres undefined)	0.731µM	0	0	0	0	0
Cc1ccc(-n2cc(CN3CCNC(=O)CC3)c(-c3cccc(C)c3)n2)cc1	0	0	?	0	0	0
Cc1cccc(NC(c2ccc(C)s2)c2ccc3ccc(C)nc3c2O)n1 (centres undefined)	5.8µM	5µM	?	0	?	10µM
CCOC(=O)Cc1csc(NC(=O)CSc2nnc(-c3ccc(NS(=O)(=O)CC)cc3)o2)n1	0	-	-	0	0	-
